This is an account of results in PubChem BioAssay (NCI).

Values joined by “and” are separate entries in the source; they are usually repeats but may differ in a detail not shown here. Equal values may be shown once. About 79,000 compounds went through this panel and 15% of them were active in at least one assay; those are over-represented in the sample as a whole. A structure can be active in one record and inactive in another. Active and inactive are the calls of the source. Rule as the data show it: active = growth inhibition above about 70%; inactive = the rest.

A short description of the assay: NCI Yeast Anticancer Drug Screen. Data for the mlh1 rad18 strain (AID 175). To be noted: S. cerevisiae mlh1 rad18 strain growth inhibition; at 50.0 µM; stronger effect = higher value. The method in brief: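 Steps: expose repair-defective yeast to compound; measure growth; express inhibition against vehicle-treated controls.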
Consider `Oc1c(Cl)cc(Cl)cc1Cc1cc(Cl)cc(Cl)c1O`, for which the growth inhibition was 98.5% (active) and 99.2% (active).
In the case of `CC(C)C1=CC23CCC4C(C)(C(=O)O)CCCC4(C)C2CC1C1C(=O)OC(=O)C13` (centres undefined) it was 99.4% (active) and 99.5% (active).
As to `CCCCCCCCCCCCCCCCCCOCC(COP(=O)([O-])OCC[N+](C)(C)C)OC` (centres undefined), the growth inhibition was -1.25% (inactive) and -47% (inactive).
In the case of `CC(C)C1=C(O)C2=C(C(=O)C1=O)C1(C)CCCC(C)(C)C1CC2O` (centres undefined) it was 83.1% (active) and 21.6% (inactive); in that of `CC(=O)[O-].[O-]c1c(Cl)cc(Cl)cc1/C=N/Nc1ccccn1.[Zn+2]`, 97% (active); in that of `O=C(c1ccccc1)C(c1ccccc1)C(O)c1ccc([N+](=O)[O-])cc1` (centres undefined), 96.7% (active) and 99.5% (active).
The same measure for `N#CC1(C2SCCS2=O)C2=C(C(=O)c3ccccc3C2=O)N2CCCC21` (centres undefined): 89.9% (active); for `CCN(CC)CCC(=O)/C=C/c1ccccc1`: 99.3% (active) and 36% (inactive).
The same measure for `Fc1cccc(CSC(=S)Nc2ccc(F)c(F)c2)c1`: 99.7% (active).
Consider `CC(=O)OC1COC(n2c(N)c(C#N)c(-c3ccccc3)c(C#N)c2=S)C(OC(C)=O)C1OC(C)=O` (centres undefined), for which the growth inhibition was 62.9% (inactive) and 56.9% (inactive).
The same measure for `O=c1[nH]c2cc([N+](=O)[O-])ccc2nc1/C=C(\O)c1ccc([N+](=O)[O-])cc1`: 68.4% (inactive) and -1.4% (inactive); for `C/C(=N\O)c1cc(Br)cc([N+](=O)[O-])c1O`: 14.8% (inactive).
The same measure for `O=C1/C(=C/c2ccc(Cl)cc2)CNC/C1=C\c1ccc(Cl)cc1`: 81.2% (active) and 79.2% (active); for `CCCCCCCCCCCCCCCCCC(=O)NCCO`: 3.7% (inactive) and 10.8% (inactive).
